The values below come from PubChem BioAssay (NCI).

Structures are written as SMILES. This is part of a sample that, as a whole, favours compounds with a hit. Of some 83,000 tested, about 20% had one in any assay.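 Each cell line was grown in a 96-well plate and treated with one concentration of compound for 48 hours. Values below 10 were considered active.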 A number with no mark means an inactive call. Active and inactive are the calls of the source.

This experiment concerns SN12C renal. Put plainly: NCI-60 one-dose screen, 48 h (100 = growth as untreated, 0 = no growth, -100 = all killed). The following applies: 10 µM unless noted.
`COCCOc1ccc2ncc(C#Cc3cncc(C(=O)Nc4ccc(CN5CCN(C)CC5)c(C(F)(F)F)c4)c3)n2n1`: the growth was 10.2%.

As to `CCOC(=O)c1c(N)c(C#N)cn1Cc1ccc(Cl)cc1Cl`, the growth was 81.2%.

Regarding `Cc1ccc(Nc2nc(SC(C)C)nc(-c3ccccc3)c2C#N)cc1`, the growth was 95.8%.

Turning to `O=C(CSc1nc2ccccc2c(=O)n1-c1ccc(Cl)c(Cl)c1)Nc1ccc(S(=O)(=O)Nc2ccc(Cl)nn2)cc1`, the growth was 96.4%.

`N#Cc1cnc2ccc(-c3cnc4n[nH]nc4c3)cc2c1N1CCc2cc(F)c(Cl)cc21`: the growth is 14.8%.

Consider `CNC(=O)Nc1ccc(Nc2cc(-c3ccc(-n4cccn4)cc3)[nH]n2)c(C)c1`, for which the growth was 101%.

As for `CN1CCN(Cc2ccc(NC(=O)c3cncc(C#Cc4cnc5ccc(N)nn45)c3)cc2C(F)(F)F)CC1`, the growth is 15.7%.

On to `Cc1cc(=O)oc2cc(OCCCOc3ccc(/C=C/C(=O)Nc4ccc(Br)cc4)cc3)ccc12`, for which the growth is 89.9%.

On to `C/C(CC1(O)C(=O)Nc2ccccc21)=N\O` (stereo unspecified), for which the growth is 98%.

Regarding `Cc1ccc2c(n1)C(=O)C(Cl)=C(Nc1ccccc1C(=O)OC(C)(C)C)C2=O`, the growth is 52.6%.

For the compound `COc1ccc(/C=N\NC(=O)c2cnn(CC(O)c3ccccc3)c2N)cc1OCc1ccc(Cl)cc1` (stereo unspecified), the growth is 84.4%.

For the compound `NC(N)=NS(=O)(=O)c1ccc(N=Nc2c(N)nn(-c3ccc([N+](=O)[O-])cc3[N+](=O)[O-])c2N)cc1`, the growth was 101%.

Regarding `COc1ccccc1Cn1cc(C#N)c(N)c1C(=O)c1ccc(Br)cc1`, the growth was 92.1%.

On to `CC(=C(c1ccc(OCCN2CCCC2)cc1)c1ccc(OCCN2CCCC2)cc1)c1ccc(Cl)cc1`, for which the growth is 47.9%.

`CCN(CC)CCOc1ccc(C(=C(C)Cc2ccc(OC)cc2)c2ccc(OCCN(CC)CC)cc2)cc1`: the growth is 86.1%.

Turning to `Fc1ccc(-c2cn3c(-c4c[nH]c5ccc(Br)cc45)csc3n2)cc1`, the growth is 52.4%.

`CC1=C(C)C(=O)C(Nc2cccc(C(=O)OC(C)(C)C)c2)=CC1=O`: the growth was 61.3%.

For the compound `CSc1ccc(/C(=N/N=C(N)N)c2ccc(Cl)cc2)cc1`, the growth was 7.12% (active).

On to `O=C(/C=C/Nc1ccc(S(=O)(=O)Nc2ncccn2)cc1)c1ccc(N=Cc2c(O)[nH]c3ccccc23)cc1`, for which the growth is 98.3%.

`N#Cc1c(-c2cccs2)cc(-c2cnccn2)nc1SCC(=O)N/N=C/c1cccs1`: the growth was 52.1%.

As to `O=S(=O)(NCCCNc1nccc(-c2[nH]c(-c3ccccc3)nc2-c2ccc(F)c(O)c2)n1)c1ccccc1`, the growth was 107%.

As to `CC1(C)CC[C@]2(C(=O)NCCCCCCN(CCCN)CCCN)CC[C@]3(C)C(=CC[C@@H]4[C@@]5(C)CC[C@H](O)C(C)(C)[C@@H]5CC[C@]43C)[C@@H]2C1`, the growth was 96.4%.

Regarding `CCOC(=O)c1c(NCC(=O)Nc2cccc([N+](=O)[O-])c2)sc(C(C)=O)c1C`, the growth is 12.6%.

Take `O=c1oc2ccc(-c3ccc(F)cc3F)cc2c(=O)n1-c1ccc(Br)cc1F`: the growth is 46.2%.

With `Cc1ccc2c(n1)C(=O)C(Cl)=C(Nc1cccc(C(=O)OC(C)(C)C)c1)C2=O`, the growth is 94.1%.

As for `C/C(=C(\c1ccc(O)cc1)c1ccc(OCCN2CCCCCC2)cc1)c1ccc(Cl)cc1`, the growth was -84.7% (active).

Consider `CC1=C(C)C(=O)C(Nc2cccc(C(F)(F)F)c2)=C(Br)C1=O`, for which the growth was 97.1%.

Regarding `CC(C)C(/C=C/c1[nH]ncc1-c1cc(Cl)ccc1O)N1CCOCC1` (stereo unspecified), the growth was 97.7%.

For `Fc1cccc(Cl)c1/C=N/Nc1nc(N/N=C/c2c(F)cccc2Cl)nc(N2CCCCC2)n1`, the growth was 23.2%.

Regarding `COc1ccc(C2C(C#N)=C(/N=C/c3ccc(Cl)cc3)Oc3c2sc2c(C)cccc32)cc1` (stereo unspecified), the growth is 42.4%.

On to `O=C(CCCCCCNC(=O)C(O)(O)C(F)(F)F)Nc1ccc(Cl)cc1`, for which the growth is 29.8%.

Regarding `O=C1C(SCc2ccccc2)=C(Cl)CN1c1ccc(Cl)cc1`, the growth was 100%.

Turning to `Cc1ccc(-c2nc(SCC(=O)c3ccccc3)nc(Nc3ccc(S(N)(=O)=O)cc3)c2C#N)cc1`, the growth was 63%.

Turning to `O=C1C(N2CCN(c3ccccc3)CC2)=C(Cl)C(=O)c2ncccc21`, the growth was 58.2%.

On to `C#Cc1nc(C(=O)NCCCCCCC(=O)NO)cs1`, for which the growth is 36.7%.

In the case of `C[C@H](Nc1ncnc2ccc(-c3cnc(Cl)c(NS(C)(=O)=O)c3)cc12)c1ccccc1`, the growth is 13.4%.
